Measurements from the supplement of paper PMC11417369.
± gives the standard deviation of the averaged measurements. The full ranking holds about 25,000 sequences; the median of “ln(normalized median fluorescence intensity)” is about 7.9, and the highest 2% start at about 11. The list comes from a sample in which the highest values are over-represented; it also holds similar and randomly drawn sequences.

Tested on: PfAP2-I AP2 domain 3 (GST-tagged)
Assay: gcPBM binding intensity (ln(normalized median fluorescence intensity)); higher = stronger DNA binding
Procedure, shortened: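 DNA-binding domains from P. falciparum, fused to GST and produced in E. coli, were put on an Agilent 4 × 180k double-stranded probe array for 1 h in 1× PBS holding 1% milk, 0.2 mg/ml BSA, 0.5% salmon testes DNA and 0.03% Triton X-100. Probes were primer-extended, 36 bp long and drawn from intergenic genomic regions, with negative controls included. After Alexa488 anti-GST antibody detection and a 488 nm scan, binding intensity was set as the highest Masliner-normalised natural-log median intensity across replicate spots of either probe orientation.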

Row | Sequence | gcPBM binding intensity (ln)
1 | AGGATACACGGACACACACACATATAGATTTATATA [CACACA_site6552] | 8.14 ± 0.2
2 | CATATTTGCACTTTCACACATAAATATATAACTATA [CACACA_site6016] | 11 ± 0.89
3 | CAATTTATTATATATGTGCACATATAATTTTACAAA | 9.59 ± 0.24
4 | GGTCTAACAACATGCGCACACACATGAATATTCATA [CACACA_site1539] | 8.81 ± 0.49
5 | GTAATTTTTTTCTATACACACATATCTATAATATAT [CACACA_site7284] | 8.09 ± 0.6
6 | ATTAAAAAAAAAAGTATACACACTTCTTAATGTCAA [CACACA_site1244] | 7.39 ± 0.47
7 | ATATATATATATATATGTACATATTATTATTTTGAT [XGTACX_site4752] | 9.22 ± 0.49
8 | ACATATATTGTACATACACACCTATATAAATATCCT [CACACA_site7503] | 8.24 ± 0.54
9 | TTATGGTGCAACATTATGCACACCGTTAAATAACTA [CACACA_site3846] | 11.1 ± 0.52
10 | TAGACAAAATATAATGCACACTATTATTTTTATTTA [CACACA_site5508] | 11 ± 0.73
11 | AAAAATATAATATAATGTACACAAAAAAAAAAAAAT [XGTACX_site4914] | 8.18 ± 0.15
12 | TGTACACCCAGAAATGCACACACATATATATATATA [CACACA_site8716] | 9.54 ± 0.18
13 | AAAAAAAAAAAAATGGTGCAACTTTGTTAAAGGAAA [GTGCAC_site9950] | 9.56 ± 0.12
14 | TAAAATAATATTTATGTGCACATATAATTATTAATT | 10.395 ± 0.007
15 | TTTTAAATACTTTATTGTACATTATATATATATATA [XGTACX_site7021] | 8.88 ± 0.042
16 | TAATAAAAAAAGTGCACACACATAATATATATATAT [CACACA_site3340] | 9.93 ± 0.37
17 | TGAATCAATTGTTGCTGTACATAAGGTATACAATAA [XGTACX_site5127] | 7.97 ± 0.52
18 | CAACAACAAATGAGAAGTACATAAATATTAACAATA [XGTACX_site4625] | 7.68 ± 0.4
19 | AAATAATTAGAAATAGTGCACATAATTAAGGGATAC | 11.5 ± 0.31
20 | ATATTTTATTATATAGGTACACATAATTTCATGTAA [XGTACX_site415] | 7.83 ± 0.52
21 | ATATACACTTAATTTTTTATAAAAAAAAATTTATAT [CACACA_negctrl_site498] | 7.66 ± 0.43
22 | AATATATAAATTAATACATGCACATATAGAAAGGGA [TGCATGCA_site472] | 8.7 ± 0.52
23 | ATATATATATTAAAGGTGCACAAATAAATATATACA [GTGCAC_site9532] | 11.54 ± 0.035

Row | Sequence | gcPBM binding intensity (ln)
24 | TATATATAAATATATACACACATGAAAATAAATAAA [CACACA_site2514] | 7.67 ± 0.45
25 | GGTGCACCCATATACACACACAAATACAATGATAAA [CACACA_site1132] | 9.99 ± 0.56
26 | TATTATGACTTAAGTTGTACTGTTGAAAGAAGAAAA [XGTACX_site2985] | 7.88 ± 0.53
27 | TAAAAAATTAATAAAGTGCATAAATATTACAATATT | 10.3 ± 0.4
28 | AATGTCATCATATTCATATATATTTATTTCTTTTTG [GTGCAC_negctrl_site500] | 7.68 ± 0.57
29 | CCGATATAATGGAAAACACACAAAAGATATATATAT [CACACA_site2683] | 9.01 ± 0.15
30 | TAAAAAATTTTCGCGTGTACGCAAGAAAAAAAAAAT [XGTACX_site3058] | 8.04 ± 0.72
31 | ACACATATGACAAATAGTACATAAATATATAAATAT [XGTACX_site7141] | 7.79 ± 0.28
32 | ATTATGTATACATAAACACACATATATATAAAAAAA [CACACA_site262] | 7.92 ± 0.64
33 | TTTTGGCTTCTAATATTATACAAAATGGTAAGGAAA [TGCATGCA_negctrl_site169] | 7.94 ± 0.4
34 | CTATTTCAATTTAGTGCACACATTTTAATTTATAAG [CACACA_site2040] | 11.4 ± 0.49
35 | TTAAATATATGTAATACGCACACTTAATATTTTGAG [CACACA_site4170] | 8.18 ± 0.35
36 | ATACTTTTAATATGCACATGCAAATATGAAATATCG [TGCATGCA_site603] | 9.22 ± 0.39
37 | TATTTCTGATTATTTTGTACACATTATATATAATGC [XGTACX_site6990] | 8.04 ± 0.29
38 | CATATATAAAATATATGTACTTATAGAACATAATTT [XGTACX_site1936] | 7.3 ± 0.35
39 | TATACATATGTATGCACACATACATACACATAGAAT [CACACA_site3480] | 8.8 ± 0.13
40 | TATAATAATATAATGGTGCATGTATATAACCATATA | 9.21 ± 0.14
41 | CATATAAAAATGTGCACACACACACCGATATATATT [CACACA_site4940] | 9.59 ± 0.17
42 | TTAATATATTATCTGGTGCATAAACACGTTATACCT | 11.3 ± 0.64
43 | TATATATATATGTGCACACATATATAATATGTATAA [CACACA_site715] | 10.1 ± 0.42
44 | CATTAATTTAATAAATGTACATAAAATATATATTAT [XGTACX_site8085] | 7.89 ± 0.36
45 | GTTATATTTAAAATAGTGCAATAAAAATAATAATAT | 11.4 ± 0.67
46 | AAATACTGATTTGGTTGTACATGTGCACTATATAAC [XGTACX_site3795] | 11.3 ± 0.56
